# IDE exosite FP: exo-site inhibitors of human IDE, primary screen, biochemical, fluorescence anisotropy, probe displacement; purified IDE, FL-6b probe fluorescence polarization; hits give low values; z-score at 20 µM; hit rate 6.3% among 17,000; AID 1259349, 2017;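 active = z-score of -3 or lower, meaning strong loss of probe binding signal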;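 also: His-tagged human IDE residues 42-1019 made in E. coli with 30 nM FL-6b probe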
# The depositor's hits bear a star; ! = not active in a repeat. Many of the other results were omitted from the sample, so hits are more common in it than they were.
SMILES,IDE exosite FP
Cc1cccc(-c2ccc([C@@H]3[C@@H](CO)N4CCCCN(Cc5ccncc5)C[C@@H]34)cc2)c1,-4.9*
O=C(c1cccnc1)N1C[C@@H]2N[C@H](C1)C2c1ccc(-c2ccccc2)cc1 (stereo not given in full),-2.8
COc1ccc(-c2ccc([C@@H]3[C@H](CO)N4C(=O)CN(C(=O)NC(C)C)C[C@@H]34)cc2)cc1,-0.3
COc1ccc2c3c([nH]c2c1)[C@H](CO)N(C(=O)Nc1ccc(F)cc1)CC31CCN(S(=O)(=O)c2cn(C)cn2)CC1,0.71
Cc1ccccc1-c1ccc([C@@H]2[C@H](CO)N3C(=O)CN(C(=O)c4ccncc4)C[C@@H]23)cc1,-5.3*
O=C(Cc1ccccc1)N1CC(=O)N2[C@H](CO)[C@@H](c3ccc(C#CCc4ccccc4)cc3)[C@@H]2C1,3.2
O=C(Nc1cccc(Cl)c1)N[C@@H]1CC[C@H](CCn2cc(Cc3ccccc3)nn2)O[C@H]1CO,-0.15
Cc1ccccc1-c1ccc([C@H]2[C@H](CO)N3CCCCN(C(=O)Nc4ccc(F)cc4)C[C@@H]23)cc1,-2.4
Cn1cnc(S(=O)(=O)N2CCCCN3[C@H](CO)[C@H](c4ccc(-c5cccc(F)c5)cc4)[C@H]3C2)c1,-1.3
CCN(C[C@H]1[C@H](c2ccccc2)[C@@H](CO)N1S(C)(=O)=O)C(=O)C1CCC1,3
COc1ccc(C#Cc2ccc([C@@H]3[C@@H](CO)N4C(=O)CN(C(=O)C5CCOCC5)C[C@@H]34)cc2)cc1,-0.35
COCC#Cc1ccc([C@@H]2[C@@H](CO)N3C(=O)CN(C(=O)c4cccnc4)C[C@H]23)cc1,4
CC(C)CC#Cc1ccc([C@@H]2[C@H](CO)N3CCCCN(C(=O)c4ccc5c(c4)OCO5)C[C@@H]23)cc1,2.1
CC(=O)N1CC(=O)N2[C@H](C1)[C@H](c1ccc(-c3ccc(C#N)cc3)cc1)[C@@H]2CO,4.5
CCS(=O)(=O)Nc1ccc2c(c1)C(=O)N(C)[C@@H]1CC[C@@H](CC(=O)N3CCN(C)CC3)O[C@H]1CO2,0.27
COc1ccc(-c2ccc([C@@H]3[C@H]4CN(C(=O)C5CC5)CC(=O)N4[C@H]3CO)cc2)cc1,-2.4
O=C(C1CCOCC1)N1CC(=O)N2[C@H](C1)[C@@H](c1ccc(C#CC3CC3)cc1)[C@@H]2CO,-1.1
Cc1ccccc1-c1ccc([C@H]2[C@@H](CO)N3C(=O)CN(C(=O)c4cccnc4)C[C@H]23)cc1,-17*
O=C(c1ccc2c(c1)OCO2)N1C[C@H]2[C@@H](c3ccccc31)[C@H](CO)N2Cc1cccnc1,2.4
COc1ccc(S(=O)(=O)N2CCCCN3[C@H](CO)[C@H](c4ccc(C#CC5CC5)cc4)[C@H]3C2)cc1,2.5
c1ncc(-c2ccc(C3[C@@H]4CN(Cc5cocn5)C[C@H]3N4)cc2)cn1 (stereo not given in full),3.7
CC(=O)NC[C@@H]1[C@@H](c2ccc(-c3cccnc3)cc2)[C@H](CO)N1C(=O)C1CCC1,1
COCC(=O)Nc1ccc2c(c1)[C@@H]1C[C@H](CC(=O)N3CCOCC3)O[C@@H](CO)[C@@H]1O2,-1.5
CO[C@H]1CC[C@H]2CCOc3ccc(C#N)cc3C(=O)N(C)CC3(CCCCC3)CC(=O)N(C)C[C@H]1O2,-0.39
COCC(=O)NC[C@H]1[C@@H](c2ccc(C3=CCCC3)cc2)[C@H](CO)N1C(=O)C1CC1,5.7
SMILES,IDE exosite FP
C/C=C/c1ccc([C@H]2[C@@H](CO)N[C@@H]2CNC(=O)C2CCCCC2)cc1,3.9
CN1C(=O)c2cc(NC(=O)c3cscn3)ccc2OC[C@H]2O[C@@H](CC(=O)N3CCOCC3)CC[C@@H]21,-0.32
O=C1CN(S(=O)(=O)Cc2ccccc2)C[C@@H]2[C@@H](c3ccc(C#Cc4cccnc4)cc3)[C@H](CO)N12,-1.8
CN(C)CC#Cc1ccc([C@H]2[C@H]3CN(C(=O)c4ccc5c(c4)OCO5)CCCCN3[C@H]2CO)cc1,3.5
COc1ccccc1NC(=O)N1CCCCN2[C@H](CO)[C@@H](c3ccc(C#Cc4ccccc4)cc3)[C@@H]2C1,3.8
COc1cccc(-c2ccc([C@@H]3[C@@H](CO)N4C(=O)CN(C(=O)C5CC5)C[C@H]34)cc2)c1,-5.2*
COc1ccccc1-c1ccc(C2[C@@H]3CN(S(=O)(=O)c4ccc(F)cc4)C[C@H]2N3)cc1 (stereo not given in full),-3.1*!
CN(C)C(=O)c1cccc(-c2ccc([C@H]3[C@H](CO)N4C(=O)CN(C(=O)CC5CC5)C[C@@H]34)cc2)c1,2.1
O=C(Nc1ccc(F)cc1)N1CC(=O)N2[C@H](C1)[C@@H](c1ccc(C#CC3CC3)cc1)[C@@H]2CO,3.5
Cc1cccc(-c2ccc([C@H]3[C@H]4CN(C(=O)Cc5ccccn5)CC(=O)N4[C@H]3CO)cc2)c1,-4.5*
CS(=O)(=O)N1CC(=O)N2[C@H](CO)[C@@H](c3ccc(C#Cc4cccc(F)c4)cc3)[C@H]2C1,-1.1
CCCC#Cc1ccc([C@@H]2[C@@H](CO)N3C(=O)CN(C(=O)CN4CCOCC4)C[C@@H]23)cc1,4.9
O=C(Nc1ccc2c(c1)[C@@H]1C[C@H](CC(=O)N3CCc4ccccc4C3)O[C@@H](CO)[C@@H]1O2)c1ccc2c(c1)OCO2,1.2

# Assay outcomes as filed in PubChem BioAssay.
